This is an account of results in PubChem BioAssay AID2685 (National Center for Advancing Translational Sciences (NCATS), 2010).

SMILES strings stand for the structures. About 2,100 (0.66%) of roughly 320,000 compounds were called active. Another 53% or so got no clear call; they are omitted. The call rests on the fitted dose curve; in most records, active means well fitted inhibition curve with a large enough effect in the signal ratio, with a control signal flat (not every such curve was filed as active); inconclusive means small, poorly fitted or top-dose-only effect, or effect the other way, or a change in a side signal; inactive means flat fitted curve, though single readings scatter; the % refers to the signal ratio. Many of the other results were omitted from the sample, so actives are more common in it than they were.
Potency means the concentration at half of the fitted maximal effect.

The nature of this experiment: qHTS Assay for Lipid Storage Modulators in Drosophila S3 Cells.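 On cell number change: cells counted by Cell Tracker Red CMTPX staining in the red channel.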 On lipid storage change, negative = inhibition: on the % scale 0 is the no-effect control and ±100 the full control effect. To be noted: BODIPY lipid droplet fluorescence, 18-24 h, cells fed with added oleic acid; cell number change: measured here: cell count max response; series mostly up to 46.1 µM; lipid storage change, negative = inhibition: at the top concentration. The method, boiled down: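 Drosophila S3 cells loaded with oleic acid (400 uM, as added) and compounds at several concentrations; lipid droplets imaged by 488-nm laser-scanning cytometry, 500–530 nm intensity and object ratio to cell channel. Percent activity normalized to 20 uM Triacsin C.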
Take `CN(C)S(=O)(=O)c1ccc(NC(=O)C2CC(=O)N(Cc3ccccc3)C2)cc1` (centres undefined): the compound was called inactive and the cell number change was -10.9%. Consider `C=C1CCC[C@]2(C)C[C@H]3OC(=O)C(CNC(C)CC)[C@H]3CC12` (some centres undefined), for which the result was inactive and the cell number change is -16.4%. As for `CCOC(=O)C(=O)C1=C(N2CCOCC2)/C(=C\c2cccc([N+](=O)[O-])c2)CC1`, the “lipid storage change, negative = inhibition” value was 4.84% (inactive) and the cell number change is -9.52%. As to `CC(C)=C1C2CCC1C1C(=O)N(c3nc(-c4ccc(F)cc4)c(C)s3)C(=O)C21` (centres undefined), the “lipid storage change, negative = inhibition” value was -1.57% (inactive) and the cell number change was -3.6%. Take `Cc1cc(C(=O)COC(=O)/C=C/c2cccc(Br)c2)c(C)n1C`: the “lipid storage change, negative = inhibition” value was -6.39% (inactive).

For the compound `O=C(COc1ccc(-c2ccccc2)cc1)NNC(=O)Nc1ccc(F)cc1F`, the “lipid storage change, negative = inhibition” value was 8.38% (inactive). For the compound `CS(=O)(=O)N(C(=O)NC(=O)NC12CC3CC(CC(C3)C1)C2)C1CCCCC1`, the “lipid storage change, negative = inhibition” value was 2.98% (inactive) and the cell number change was found to be 9.2%. With `Cc1cc(N2CCOCC2)nc2cc(O)ccc12`, the “lipid storage change, negative = inhibition” value was 4.23% (inactive) and the cell number change turned out to be -2.46%.

In the case of `COc1cccc(-c2cc(C(=O)Nc3cccnc3)c3ccccc3n2)c1`, the Potency was 8.2 µM (active).

In the case of `O=C(NCCOc1ccccc1)c1cc([N+](=O)[O-])ccc1N1CCOCC1`, the “lipid storage change, negative = inhibition” value is 1.04% (inactive) and the cell number change stood at -1.71%. As to `O=C(CN1CCN(C(=O)c2ccco2)CC1)Nc1cc(Cl)ccc1Cl`, the result was inactive and the cell number change is -13.1%.

As for `COCCn1c(SCC(=O)Nc2ccc(F)cc2)nc2ccccc2c1=O`, the result was inactive and the cell number change is 3.47%. On to `O=C(Cc1ccc(Br)cc1)Nc1cccc(S(=O)(=O)N2CCOCC2)c1`, for which the “lipid storage change, negative = inhibition” value is 2.72% (inactive) and the cell number change came out at -12.5%. The like results for `Cc1cc(Cl)c2oc(C(=O)N(C)CC3CCOCC3)c(C)c2c1` were, in that order, 5.8% (inactive) and -6.12%.

As for `CC(=O)C1=C(O)C(=O)N(Cc2ccccc2)C1c1ccccc1F` (centres undefined), the Potency was 18.4 µM (active) and the cell number change turned out to be -6.03%. For `CCOc1ccc(C2c3[nH]c4ccccc4c3C[C@H]3C(=O)N(C4CC4)CC(=O)N23)cc1OC` (some centres undefined), the “lipid storage change, negative = inhibition” value is 9.36% (inactive) and the cell number change is 5.07%. `Cc1nn(-c2ccccc2)c(C)c1-c1ccccc1O`: the Potency is 7.31 µM (active) and the cell number change was -20.1%. Turning to `CCCN(C(=O)/C=C/c1nc2ccccc2s1)C1CCS(=O)(=O)C1` (centres undefined), the “lipid storage change, negative = inhibition” value is -2.18% (inactive) and the cell number change was 10.5%. With `O=C(NCCCn1ccnc1)c1ccc2ccccc2c1`, the compound was called inactive. Consider `O=C(CCS(=O)(=O)c1ccccc1)Nc1ncc([N+](=O)[O-])s1`, for which the Potency is 4.61 µM (active) and the cell number change was -3.6%. As for `CC(=O)NCCC(=O)Nc1ncc(S(=O)(=O)c2ccc([N+](=O)[O-])cc2)s1`, the “lipid storage change, negative = inhibition” value is 17.1% (inactive) and the cell number change came out at 18.8%. The like results for `COCC(=O)N1CCN(c2cccc(Cl)c2)CC1` were, in that order, 11.4% (inactive) and -20.3%. With `CC1(O)CC(=O)N(c2ccccc2)O1` (centres undefined), the “lipid storage change, negative = inhibition” value was -7.45% (inactive) and the cell number change is 5.56%. As to `O=C(c1ccco1)N(Cc1ccc(Cl)cc1)C1CCS(=O)(=O)C1` (centres undefined), the result was inactive and the cell number change is 5.9%. Take `CCn1c(CNC(=O)COc2c(C)cccc2C)nnc1SCC(=O)Nc1nccs1`: the “lipid storage change, negative = inhibition” value was 11.3% (inactive) and the cell number change is -11%.

Regarding `Cc1[nH]n(-c2ccccc2)c(=O)c1C(=O)c1ccc(Cl)cc1`, the “lipid storage change, negative = inhibition” value is -5.87% (inactive) and the cell number change is -16%. In the case of `CCCCNC(=S)N/N=C/c1sccc1C`, the “lipid storage change, negative = inhibition” value is 9.84% (inactive) and the cell number change is -1.93%. Turning to `O=C(CN1C(=O)COc2ccccc21)N1CCOCC1`, the outcome was inactive.

As for `CCC(C)COC(c1ccccc1)(c1ccccc1)C(Oc1nc(C)cc(C)n1)C(=O)O` (centres undefined), the call was inactive. Take `CCOC(=O)[C@H]1[C@H]2COc3ccc(Cl)cc3[C@@H]2N2C(=O)c3ccccc3NC(=O)[C@@]12C`: the “lipid storage change, negative = inhibition” value was 15.3% (inactive) and the cell number change was -17%. For `CCC(C)NC(=O)CSc1nc2ccccc2c(=O)n1CCCN1CCCCC1` (centres undefined), the compound was called inactive and the cell number change is -2.07%. As to `COc1cc(/C=C/C(=O)OCC(=O)N(C)C2CCS(=O)(=O)C2)ccc1OC(F)F` (centres undefined), the “lipid storage change, negative = inhibition” value was -10.5% (inactive) and the cell number change was 9.45%. The like results for `O=C1CC(=O)N(CCc2ccccc2)C(=O)N1CCc1ccccc1` were, in that order, 2.21% (inactive) and -9.18%.

In the case of `CCOC(=O)c1c(-c2ccc(C)cc2)csc1NC(=O)C1CCCO1` (centres undefined), the Potency was 6.51 µM (active) and the cell number change is 11.7%. For `C=CCOc1ccccc1CNc1ccc2c(c1)OCCO2`, the “lipid storage change, negative = inhibition” value was 2.79% (inactive) and the cell number change worked out at -4.69%. The like results for `Cc1ccc(S(=O)(=O)N2CCN(C(=O)CN3CCCSc4ccccc43)CC2)cc1` were, in that order, 14.9% (inactive) and 6.28%. The like results for `CCOC(=O)c1c(-c2ccc(F)cc2)csc1NC(=O)C1CCCO1` (centres undefined) were, in that order, -6.46% (inactive) and 2.19%. The like results for `COc1ccc(CNC(=O)C2=CC(c3ccc(OC)cc3)=NS(=O)(=O)N2C)cc1` were, in that order, -22.8% (inactive) and -7.78%. Regarding `CCc1nnc(NC(=O)CSc2nnc(-c3c[nH]c4ccccc34)n2C)s1`, the “lipid storage change, negative = inhibition” value was 3.62% (inactive) and the cell number change is 4.19%. On to `CCNC(=S)NS(=O)(=O)c1ccc(CC)cc1`, for which the “lipid storage change, negative = inhibition” value was 6.51% (inactive) and the cell number change is -7.16%. Consider `CC1Cc2cc(/C(O)=C3/C(=O)C(=O)N(CC4CCCO4)C3c3ccco3)ccc2O1` (centres undefined), for which the “lipid storage change, negative = inhibition” value was 8.54% (inactive) and the cell number change worked out at 9.06%.

Turning to `Cc1cccc(C(=O)N2CCN(c3ncnc4c3cnn4-c3ccccc3)CC2)c1`, the “lipid storage change, negative = inhibition” value was -9.57% (inactive) and the cell number change is -21.5%.

Consider `CC(C)(C)OC(=O)NCCCC(CCCNC(=O)OC(C)(C)C)C(=O)O`, for which the Potency was 16.4 µM (active) and the cell number change was -6.12%.

On to `COc1ccc(C2=CC(=O)C[C@H](c3ccc(F)cc3)C2)cc1OC`, for which the compound was classed as inactive and the cell number change is -2.7%.

`CCN1C(=O)[C@H]2[C@@H](c3ccc(-c4ccccc4)cc3)N3CCCC[C@@]3(C(=O)OC)[C@H]2C1=O`: the result was inactive.

Take `CN1CCCC(C(=O)C(C#N)c2ccccc2)C1` (centres undefined): the Potency is 29.1 µM (active) and the cell number change was -21.6%. Take `Cc1ccc(-n2c(C)cc(C(=O)CN3CCOCC3)c2C)cc1C`: the “lipid storage change, negative = inhibition” value was -17% (inactive) and the cell number change was -2.77%.

Take `COCCCNC(=O)/C=C1\Sc2ccccc2N(Cc2ccccc2F)C1=O`: the “lipid storage change, negative = inhibition” value is 0.378% (inactive) and the cell number change was 12.6%.
